DT40 TDP1 CPT: qHTS for Inhibitors of human tyrosyl-DNA phosphodiesterase 1 (TDP1): qHTS in cells in presence of CPT | chicken DT40 Tdp1-/-;hTDP1 cells + 20 nM CPT, ATP luminescence, 48 h | Potency, µM (highest dose often 46.2 µM), inactives show top-dose activity change, negative = growth inhibition, most hits filed as inhibitors | 420,000 compounds, 12% hits | AID 686979, 2013; also: potency is read from the fitted curve at half-maximal effect; nearly all actives have a fitted effect of over 55% in size
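Cell growth measured by CellTiter-Glo luminescence after a minimum 48 h, 37 C compound exposure with 20 nM CPT in Tdp1-knockout DT40 cells stably expressing hTDP1, seeded 400/well; qHTS titration format.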
HT1080-NT tox: qHTS for induction of synthetic lethality in tumor cells producing 2HG: qHTS for the HT-1080-NT fibrosarcoma cell line. HT-1080-NT fibrosarcoma viability, CellTiter-Glo ATP luminescence, 48 h. Potency, µM (highest dose often 46.1 µM), for the others: at the highest dose activity, negative = less viability, most hits filed as cytotoxic. 360,000 compounds, 1.6% hits. AID 686970, 2013;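 also: NT is the 2HG producing partner of a matched IDH1 knockdown line; potency is read from the fitted curve at half-maximal effect; 0% = DMSO-treated cells and -100% = media-only wells without cells; nearly all actives have a fitted effect of over 55% in size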
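Fibrosarcoma NT cells, 750 per well in 5% FBS RPMI, were exposed to compound for 48 hours. Viability: CellTiter-Glo luminescence.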
HT1080 IDH1KD tx: qHTS for induction of synthetic lethality in tumor cells producing 2HG: qHTS for the HT-1080-IDH1KD cell line; HT-1080 IDH1 knockdown viability, ATP luminescence, 48 h; Potency, µM (top dose mostly 46.1 µM), for the others: at the highest dose activity, negative = toxicity, actives largely listed as cytotoxic; 360,000 compounds, 2% hits; AID 686971, 2013;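 also: potency is read from the fitted curve at half-maximal effect; 0% = DMSO wells and -100% = cell-free medium wells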
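After a 2 h attachment period, IDH1KD HT-1080 cells took pin-transferred compound for 48 h at 37 °C; ATP-based luminescence after 10 min room-temperature reagent incubation reported viability.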
TDP1 cell noCPT: qHTS for Inhibitors of human tyrosyl-DNA phosphodiesterase 1 (TDP1): qHTS in cells in absence of CPT; DT40 Tdp1-/- hTDP1 cells, no CPT, ATP luminescence, 48 h; Potency, µM (highest dose often 46.2 µM), inactives show at the top dose activity change, negative = growth inhibition, most hits filed as inhibitors; 420,000 compounds, 15% hits; also: potency is read from the fitted curve at half-maximal effect; nearly all actives have a fitted effect of over 55% in size
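Growth of hTDP1-complemented DT40 Tdp1-knockout cells is measured by ATP luminescence after at least 48 hr compound exposure at 37 °C, with DMSO substituting for the 20 nM CPT used in the parallel screen.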
IL-1B inflam inh: qHTS for Inhibitors of Inflammasome Signaling: IL-1-beta AlphaLISA Primary Screen; activity change, % at 57.5 µM; 360,000 compounds, 4.7% hits; THP-1 LPS/ATP IL-1B secretion, AlphaLISA, 16 h; active compounds read low; in the data active = activity change below about -50%; inconclusive = mostly about -30% to -49%
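THP-1 cells pretreated 1 hr with compounds (up to 57.5 uM final), then stimulated with LPS (250 ng/mL final) plus ATP (1.25 mM final); secreted IL-1B measured by AlphaLISA after 16 hr, decreased signal indicating inhibition.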
Numbers without * were called inactive; i = inactive; ? = inconclusive; · = not tested or not shown; [ ] = dose if it differs, or a comment. This is a sample that favours compounds with a hit; in the whole collection about 19% have one here. Unless noted, calls follow the shape of the dose curve; as a rule, active = well fitted curve in the direction sought with a large enough effect; inconclusive = small, poorly fitted or top-dose-only effect, or another doubt; inactive = no such curve, though single readings can be large; an effect the other way counts as inactive or inconclusive. Unless noted, % is scaled to controls: 0 for no effect and ±100 for the full control effect.

SMILES	DT40 TDP1 CPT	HT1080-NT tox	HT1080 IDH1KD tx	TDP1 cell noCPT	IL-1B inflam inh
N=c1n(CCN2CCCC2)c2ccccc2n1CC(O)c1ccco1 (centres undefined)	-26%	-2%	6%	-13%	-26
CCOC(=O)c1cc(NC(=O)CC(C)(C)CC(=O)O)ccc1N1CCCCC1	-5%	16%	1%	-12%	28
CCCCNC(=O)C(NC(=O)Cc1cc(C(F)(F)F)cc(C(F)(F)F)c1)C(=O)c1ccccc1 (centres undefined)	29µM*	1%	9%	?	-8
O=C(N/N=C/c1cnc(N2CCCCC2)s1)c1ccc(C(F)(F)F)cc1	?	-2%	-1%	?	12
COc1cccc(-c2c(-c3cc(OC)cc(OC)c3)n(C)c3ccc(-c4ccc(OC)nc4)cc23)c1	18µM*	0%	16%	16µM*	14
COc1cccc(Cn2c(=O)n(-c3ccccc3C)c(=O)c3c2c2cc(C)ccc2n3C)c1	18µM*	·	·	13µM*	·
Cc1nc(Nc2ncc3c(n2)CC(C)(C)CC3=O)nc2ccccc12	-2%	5%	3%	22%	-7
CS(=O)(=O)Nc1ccc(C2=NN(S(=O)(=O)c3ccccc3)C(c3cccs3)C2)cc1 (centres undefined)	-17%	-27%	-26%	?	-6
Cn1c(SCc2ccccc2)nc2c1c(=O)[nH]c(=O)n2C	-17%	0%	-1%	-1%	26
CCCOc1ccc(Cl)cc1/C=C1/C(=O)ON=C1C	29µM*	1%	5%	?	4
CCC1CN(CCNC(=O)c2ccc(C#CC(C)(C)O)cc2)Cc2cc(OC)ccc2O1 (centres undefined)	4%[9.04 µM]	·	·	?	·
Cc1nc2cc(NC(=O)[C@@H]3C[C@@H](Sc4ccccn4)CN3Cc3ccccc3)ccc2s1	5%[9.04 µM]	·	·	-10%	·
O=C(Nc1ccc2nc(-c3ccc(Br)o3)[nH]c2c1)c1ccco1	?	-6%	-13%	9.2µM*	-18
C=CCNc1nc2ccccc2c(=O)[nH]1	?	-2%	4%	21µM*	31
COc1ccc(NC(=O)CN(C)C(=O)COc2ccccc2Cc2ccccc2)cc1	26µM*	2%[9.24 µM]	-5%	18µM*	-3
CCCCCCCCCCN(CCCCCCCCCC)c1ccc(/C=C/c2ccnc3ccccc23)cc1	-24%	·	·	-28%	·
COc1ccc(-c2nc3ccccc3s2)cc1	-17%	-4%	-9%	-26%	34
Cc1cccc(-c2c3c(=O)n(C)c(=O)n(C)c3c3nnc4ccccc4n23)c1	?	10%	11%	6.5µM*	12
COc1ccc(C2CC(=O)c3cnc(NC(=O)c4ccco4)nc3C2)cc1 (centres undefined)	-7%	-3%	2%	-20%	i
COc1ccc(-c2cc(=S)ss2)cc1	19µM*	·	·	?	·
Cc1cccc(CS(=O)(=O)c2ncc(Cl)c(C(=O)NCc3ccc4c(c3)OCO4)n2)c1	2.9µM*	-13%	-17%	4.6µM*	-96*
Nc1nc2ccccc2n1C(=O)CCc1ccccc1	?	?	-19%	18µM*	4
Cc1cc(C)c2c(n1)sc1c(N3CCN(CCO)CC3)ncnc12	-29%	10%	-9%	?	-77*
CS(=O)(=O)Nc1cccc(-c2ccc3ncnc(Nc4ccc(F)cc4)c3c2)c1	18µM*	·	·	?	·
O=C(c1ccccc1F)N1CCC2CC1c1cc(N3CCCCC3)ccc12 (centres undefined)	?	-3%	-4%	18µM*	37
SMILES	DT40 TDP1 CPT	HT1080-NT tox	HT1080 IDH1KD tx	TDP1 cell noCPT	IL-1B inflam inh
CC(C)c1c(C(=O)N2CCN(CCO)CC2)cnn1-c1nccc(-c2cccs2)n1	26%[9.04 µM]	·	·	-14%	·
COc1ccc(OCCNC2CCCC2)cc1	-16%	3%	0%	-23%	-23
O=C(Nc1nc(-c2ccc(Oc3ccccc3)cc2)cs1)C1=COCCO1	?	2%	?	12µM*	8
CC(C)Oc1ccc(CNC(=O)C2CCN(C(=O)N3CCOc4ccc(Cl)cc43)CC2)cc1	6.5µM*	·	·	6.5µM*	·
Cc1cc(SCc2ccc(Cl)cc2Cl)nc(=O)[nH]1	?	-10%	?	10µM*	13
CC(C)CN(CCCNC(=O)Cn1ncc2c3ccccc3n(C)c2c1=O)CC(C)C	-3%	·	·	-17%	·
COc1ccccc1Nc1nnc(SCC(=O)NC2CC2)s1	11%	-5%	-1%	-16%	-20
CC1CCCCN1CCCNC(=O)C1CCN(c2nc3ccccc3o2)CC1 (centres undefined)	3%	-13%	-5%	-18%	-28
O=C(c1nn(Cc2ccccc2)c(=O)c2ccccc12)N1CCc2ccccc2C1	-27%	4%	-1%	16µM*	-23
O=C(Nc1csc([N+](=O)[O-])c1)Nc1c(Cl)cccc1Cl	?	-16%	1%	16µM*	-10
CCN1C(=O)CC(c2ccccc2)N(C2CCCC2)c2nc(Nc3ccc(C(=O)NC4CCN(C)CC4)cc3OC)ncc21 (centres undefined)	?	?	23µM*	?	-77*

Screens (PubChem)
